HCMV inh: qHTS Assay for inhibitors of the human cytomegalovirus (HCMV); AID 1259415, 2018; hit rate 4.5% among 410,000; HFF cells, HCMV-luciferase reporter, 72 h; stronger effect = lower value; activity change, negative = inhibition, % at 57.5 µM; in the data active means activity change below about -60%; inconclusive means no clear call, values can overlap the other calls; inactive means above about -39%
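Cell-based, HFFs, 1000 cells/well, 16 h 37C; cpds in DMSO + HCMV-luc, MOI 1 PFU/cell; 72 h 37C; OneGlo luminescence after 5 min RT; norm. to buffer vs Salinomycin 10uM.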
Pf growth 96h: Primary qHTS for delayed death inhibitors of the malarial parasite plastid, 96 hour incubation; P. falciparum luciferase reporter growth, 96 h; Potency, µM (top dose mostly 28.7 µM), usual class: inhibitors; hit rate 6.9% among 320,000
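Readout is luminescence from an integrated firefly luciferase in P. falciparum. Red cells, 2% hematocrit and 0.05% parasitemia final, were cultured with compound through two parasite generations (96 hours) at 37 C, 5% CO2.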
Pf growth 48h: Primary qHTS for delayed death inhibitors of the malarial parasite plastid, 48 hour incubation; hit rate 5.9% among 310,000; AID 504832, 2011; P. falciparum luciferase growth in erythrocytes, 48 h; Potency, µM (doses to about 28.7 µM), most hits filed as inhibitors
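Erythrocytes infected with P. falciparum carrying an integrated firefly luciferase reporter (2% hematocrit, 0.1% parasitemia final) were exposed to compounds in RPMI 1640 with 0.5% Albumax at 37 C, 5% CO2. Growth inhibition was scored as reduced luminescence.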
FBPA Giardia inh: qHTS Assay for Inhibitors of Fructose-1,6-bisphosphate Aldolase from Giardia Lamblia; AID 2451, 2010; A8B2U2; purified Giardia FBPA; hit rate 0.71% among 290,000; Potency, µM (doses to about 59.6 µM), actives largely listed as inhibitors; further: nearly all actives have a fitted effect of over 55% in size
Target sequence (A8B2U2 whole entry, looked up): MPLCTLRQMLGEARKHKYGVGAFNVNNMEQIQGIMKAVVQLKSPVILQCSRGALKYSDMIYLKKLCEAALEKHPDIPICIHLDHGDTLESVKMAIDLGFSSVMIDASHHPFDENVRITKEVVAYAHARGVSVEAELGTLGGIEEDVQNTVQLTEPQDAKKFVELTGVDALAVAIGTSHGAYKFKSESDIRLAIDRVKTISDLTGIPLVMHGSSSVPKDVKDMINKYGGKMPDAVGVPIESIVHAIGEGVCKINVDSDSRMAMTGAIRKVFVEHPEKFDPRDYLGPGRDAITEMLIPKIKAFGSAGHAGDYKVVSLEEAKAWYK
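Giardia FBPA (40 nM reagent) was preincubated 10 min at RT with compound (up to 57.5 uM final), then substrate plus GAPDH/TPI/NAD/arsenate coupling system with diaphorase/resazurin was added; resorufin fluorescence (525/598 nm) was read after 20 min.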
Sm TGR block: qHTS Assay for the Inhibitors of Schistosoma Mansoni Peroxiredoxins | Schistosoma mansoni thioredoxin glutathione reductase (TGR), Q962Y6 | purified TGR, DTNB reduction, TNB absorbance 405 nm | Potency, µM (top dose mostly 114 µM), hits mostly inhibitors | hit rate 3% among 360,000; further: nearly all actives have a fitted effect of over 60% in size
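First, TGR (20 nM dispensed) and NADPH were mixed with compound. Second, a 15 min room-temperature incubation followed. Third, further NADPH and then DTNB were added to start the reaction. Finally, TNB absorbance was monitored kinetically.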
Numbers stand for hits; i = inactive; ? = inconclusive; nt = no result given; ! = a repeat was not active; [ ] = another dose, or the depositor's remark. Compounds with a hit are over-represented: about 14% of the library has one in this group of screens. Unless noted, the call rests on the fitted dose curve; in most records, active means well fitted curve in the direction sought with a large enough effect; inconclusive means small, poorly fitted or top-dose-only effect, or another doubt; inactive means no such curve, though single readings can be large; an effect the other way counts as inactive or inconclusive.

SMILES	HCMV inh	Pf growth 96h	Pf growth 48h	FBPA Giardia inh	Sm TGR block
O=c1oc2ccccc2n1CCCOc1ccccc1	i	12µM	i	i	i
Cn1c(CCN2CCCCC2)nc2cc(NC(=O)COc3ccccc3)ccc21	-73.3	i	?	i	i
COc1cccc(/C=N/Nc2ncnc3scc(-c4ccccc4)c23)c1O	-100.3	2.33µM	2.94µM	?	i
COc1cc(CN(C(C)=O)c2ccccc2C(=O)O)ccc1[N+](=O)[O-]	-62.6	nt	nt	nt	nt
Cc1ccc(NC(=O)c2cc(S(=O)(=O)N(C)C)ccc2N2CCCC2)cc1F	i	i	i	i	i
COc1ccc(N2CCN(C(=O)C3CCCN(S(=O)(=O)c4ccc5c(c4)CCCN5C(C)=O)C3)CC2)cc1 (stereo not given)	-71	nt	nt	nt	i
Cc1ccccc1OCC(=O)N/N=C/c1ccc([N+](=O)[O-])o1	-86	2.1µM	5.2µM	i	?
O=C(Cn1cnc2ccccc2c1=O)NCCC(=O)Nc1ccc2c(c1)OCCO2	i	10.4µM	i	i	i
C/C(CCc1oc2ccc(Cl)cc2c1-c1ccc(C)o1)=N\O	i	i	i	i	25.1µM
CC1(OC(=O)C2CCCC2)C(=O)C=C2C=C(c3ccsc3)N(CC3CC3)C=C2C1=O (stereo not given)	i	?	?	?	i
Cc1cccc(C(=O)NC(C(=O)Nc2nc(-c3ccccn3)cs2)C(C)C)c1 (stereo not given)	?	?	15µM	i	i
CCOC(=O)c1sc2nc(C)nc(SCC(=O)NC3CCS(=O)(=O)C3)c2c1C (stereo not given)	i	?	i	i	i
CCSc1nc(N)c(C#N)c(-c2ccccc2Cl)c1C#N	-63.5	nt	nt	i	i
CC(=O)NC(c1ccc([N+](=O)[O-])cc1)c1c(O)ccc2ccccc12 (stereo not given)	i	i	?	i	nt
COc1ccc(C(C#N)=C2C=CC(=NO)C=C2)cc1	i	?	?	i	i
COc1ccc(CN2CCN(C(=O)CC(C)C)CC2)c2ccccc12	i	nt	i	?	i
Cc1oc(-c2ccccc2Cl)nc1CN(C)C(C)c1ccon1 (stereo not given)	i	?	i	i	i
COc1ccc2nc(N3C(=O)CNC3=S)sc2c1	-69	?	i	?	i
CC(=O)N1CCCc2cc(S(=O)(=O)N3CCCC(C(=O)N4CCN(c5ccccc5F)CC4)C3)ccc21 (stereo not given)	?	nt	nt	nt	i
COc1cccc(/C=N/Nc2nc(Nc3ccccc3)nc(-n3nc(C)cc3C)n2)c1O	i	?	nt	i	i
O=[N+]([O-])c1cc(O)c2ncccc2c1	-97	?	?	?	i
CC1CCN(S(=O)(=O)c2ccc3nc(Nc4cccc(C(F)(F)F)c4)ccc3c2)CC1	-100	nt	nt	nt	i
OC1(c2ccc(Cl)cc2)CCN(Cc2cn[nH]c2-c2ccc(F)cc2)CC1	-78	?	13µM	i	i
COC(=O)C1=C(C(=O)OC)[C@@H]2N(C)c3ccc(OC)cc3[C@@]23C[C@@H](C(=O)OC)N(S(=O)(=O)c2c(C)noc2C)C3=N1	nt	nt	nt	i[12.9 µM]	nt
Cc1[nH]c2ccccc2c1C(=O)/C=C/c1ccccc1	i	?	i	i	i
SMILES	HCMV inh	Pf growth 96h	Pf growth 48h	FBPA Giardia inh	Sm TGR block
CCOc1ccc(/C=C/C(=O)c2cc(Br)ccc(=O)c2O)cc1	i	9.28µM	10.4µM	?	28.2µM
O=C(CN1CCN(c2ncccn2)CC1)N(Cc1ccccc1)c1ccc(F)cc1	i	12µM	i	?	i
COc1ccc(CN2CCN(C(=O)C3CCN(C(=O)Nc4ccccc4)CC3)CC2)cc1OC	i	nt	nt	nt	nt
CC1CCCCN1S(=O)(=O)c1ccc(N(C(=O)c2cnccn2)C(C(=O)NC2CCCCC2)c2cccs2)cc1 (stereo not given)	i	8.3µM	12µM	i	i
CC1(Cc2ccc(Cl)cc2)C(=O)Nc2c(Cl)ccc(Cl)c21 (stereo not given)	i	nt	nt	nt	nt
O=C(Nc1ccc(F)cc1)C(Sc1nc2ccccc2[nH]1)c1ccccc1 (stereo not given)	i	?	?	i	i
O=C(C(=O)N1CCCc2ccccc21)N1CCCc2ccccc21	i	?	i	i	i
COc1cccc(-n2nc(-c3ccnn3-c3cccc(Cl)c3)c(=O)n(C)c2=O)c1	i	?	?	i	i
COc1ccc(S(=O)(=O)c2c(Nc3cccc(C)c3C)sc(C(=O)c3ccccc3)c2N)cc1	?	nt	nt	nt	i
CC(Sc1ccc(S(=O)(=O)N2CCOCC2)cn1)c1ccccc1Cl (stereo not given)	i	nt	nt	nt	nt
COc1ccc(NC(=O)CSc2nnc(-c3ccco3)n2C)cc1	i	6.6µM	i	i	i
Cc1ccc(CNC(=O)CSc2nc3ccsc3c(=O)n2-c2ccc(C(=O)O)cc2)cc1	i	nt	nt	nt	i
O=C(CSc1nnc(Cc2cc(=O)[nH]c(=O)[nH]2)n1-c1ccc(F)cc1)N1CCCCC1	i	7.4µM	nt	i	i
CCOc1ccccc1Nc1nc(-c2sc(NC(=O)c3ccco3)nc2C)cs1	i	2.3µM	15µM	i	i
Cn1c(=O)oc2cc(S(=O)(=O)N3CCCC(C(=O)Nc4ccccn4)C3)ccc21 (stereo not given)	i	?	nt	i	i
O=C(C(Cl)Cl)N1CCN(Cc2ccc3c(c2)OCO3)CC1	-74	i	i	i	i
CC1CC(C)CN(S(=O)(=O)c2ccc(C(=O)N(C)Cc3ccccc3)cc2)C1 (stereo not given)	-65	nt	nt	nt	nt
O=C(NCCOc1nc(N2CCOCC2)nc(N2CCOCC2)n1)Nc1ccccc1	i	i	i	nt	?
COc1ccc(C)c2sc(N(Cc3cccnc3)C(C)=O)nc12	i	nt	nt	nt	i
COc1ccc(OCC(=O)Nc2ccc3c(c2)nc(CCN2CCCCC2)n3C)cc1	?	i	?	i	i
CC(C)C(=O)N1CCC(CN=Cc2c(O)n(C3CCCCC3)c(=O)n(C3CCCCC3)c2=O)CC1	i	i	1.5µM	i	i
Cc1cccc(CNC(=O)Cc2ccc(NC(=O)N3CCCCc4ccccc43)cc2)c1	i	nt	nt	nt	i
O=C(NC(=C(Cl)Cl)S(=O)(=O)c1ccc(Cl)cc1)c1ccccc1	?	i	i	i	3.5µM
CCC(C)c1ccccc1N1CC(C(=O)Nc2ccc(C)c(S(=O)(=O)N3CCOCC3)c2)CC1=O (stereo not given)	i	?	13.1µM	nt	i
CSc1ccc(S(=O)(=O)NCC(=O)OCC(=O)N2CCCCC2C)cc1[N+](=O)[O-] (stereo not given)	i	i	?	nt	i
Cc1cc(Sc2nnc(/N=C/N(C)C)s2)c2ccccc2n1	-106	?	?	i	3.5µM
COc1ccc(C)cc1S(=O)(=O)N1CCCC(C(=O)N2CCN(c3ccccc3F)CC2)C1 (stereo not given)	i	?	10µM	i	i

Compound activity: PubChem, National Center for Advancing Translational Sciences (NCATS)
